# PrP 5UTR inh: inhibition of PrP 5' UTR reporter expression | cell-based PrP 5' UTR mRNA reporter, plate reader | inhibition, % (no concentration beside the values) | 340,000 tested, 0.35% active | AID 488862, 2010; in the data active means inhibition above about 52%
# GDH-TPI counter: GDH-TPI coupling enzyme inhibitors, primary screen, artefact control for M. tuberculosis FBA inhibitor project, biochemical, absorbance, full deck; GDH-TPI coupled enzyme counterscreen, NADH absorbance; 360,000 tested, 1.2% active; inhibition, % at 4.8 µM; in the data active means inhibition above about 30%
# FBA Mtb inh: Mtb FBA enzyme inhibitors, primary screen, biochemical, fluorescence, strain H37Rv. Fructose-bisphosphate aldolase (Mycobacterium tuberculosis (strain ATCC 25618 / H37Rv)), …. purified M. tuberculosis FBA, fluorescence read-out. inhibition, % at 1 µM. 360,000 tested, 2.3% active; in the data active means inhibition above about 27%
# Target sequence (P9WQA3 whole entry, looked up): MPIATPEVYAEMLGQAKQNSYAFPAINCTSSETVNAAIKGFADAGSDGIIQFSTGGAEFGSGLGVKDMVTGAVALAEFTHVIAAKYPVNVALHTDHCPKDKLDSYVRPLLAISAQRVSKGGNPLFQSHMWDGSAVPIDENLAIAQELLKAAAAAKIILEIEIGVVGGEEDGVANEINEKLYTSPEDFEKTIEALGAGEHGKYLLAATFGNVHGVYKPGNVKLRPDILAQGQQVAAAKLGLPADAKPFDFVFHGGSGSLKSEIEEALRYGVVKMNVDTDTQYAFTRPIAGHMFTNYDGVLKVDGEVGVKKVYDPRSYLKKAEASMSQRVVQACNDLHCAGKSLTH
# PfHsp40 rescue: rescue of yeast from PfHsp40 toxicity, primary screen, S. cerevisiae, ATP luminescence | growth rescue, % at 12.5 µM | S. cerevisiae expressing PfHsp40, growth rescue | 340,000 tested, 0.68% active; in the data active means growth rescue above about 28%, passing the limit was not always enough; inconclusive means no clear call, values can overlap the other calls;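 further: yeast W303a lacking pdr1 and pdr3 grown in galactose medium; growth measured after three days at 30 °C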
# PrPC surface inh: inhibitors of human cell surface prion protein PrPC, primary screen, cell-based, TR-FRET; 370,000 tested, 0.43% active; TR-FRET read-out; inhibition, % at 13.8 µM; Major prion protein (Homo sapiens), P04156; in the data active means inhibition above about 24%
# BJeLR lethal: MLPCN primary cell-based screen for lethality selective to Ras in HRASV12 cells | BJeLR (HRASV12) viability, CellTiter-Glo ATP luminescence, 48 h | inhibition, % (no concentration beside the values) | 300,000 tested, 0.17% active | AID 1554, 2009; in the data active means inhibition above about 50%; inconclusive means no clear call, values can overlap the other calls
# A number is an active result; i = inactive; ? = inconclusive; nt = no result shown; + = active, no number. This is a sample that favours compounds with a hit; in the whole collection about 4.5% have one here.
SMILES,PrP 5UTR inh,GDH-TPI counter,FBA Mtb inh,PfHsp40 rescue,PrPC surface inh,BJeLR lethal
Cc1oc2cc(Br)c(O)c(Br)c2c1-c1ccccc1,i,i,i,96.9,nt,i
CCOC(=O)c1ccccc1NC(=O)CSc1ccc(-c2ccccn2)nn1,i,i,i,211,i,i
CC1CCCCC1NC(=O)c1cc2c(=O)n3ccccc3nc2n1C (centres undefined),i,i,180,i,i,i
CCOC(=O)C1=C(c2ccccc2)NC(=O)NC1c1ccc(O)c(OCC)c1 (centres undefined),i,i,i,i,i,i
CC1CCN(c2ccc3c(c2)S(=O)(=O)c2ccccc2C3=O)CC1,i,i,i,198.6,i,i
Nc1cc2nc3ccccc3oc-2cc1=O,i,i,i,375.6,i,nt
NC(=Nc1nc(-c2ccccn2)cc2ccccc12)c1ccccn1,i,i,i,163,i,nt
Cc1ccc(/C=N/NC(=O)c2n[nH]c3c2CCCC3)cc1,nt,i,i,nt,i,60.4
COc1cc(/C=N/NC(=O)C(=O)NCc2ccco2)cc(Cl)c1O,nt,36,i,i,i,i
COC(=O)[C@]12C[C@H](CC(=O)N3CCN(C(=O)C4CC4)CC3)C(=O)N(Cc3cccc4ccccc34)C1=C[C@H](C1CCCC1)O[C@@H]2C,nt,nt,nt,nt,i,nt
O=C1C(Cl)=C(NC(=O)c2ccccc2)C(=O)C(Cl)=C1NC(=O)c1ccccc1,i,34,i,i,i,i
COc1ccc(-c2cc(C(F)(F)F)n3nc(N)nc3n2)cc1,i,i,+,i,nt,i
Cc1cc(=O)oc2cc(OC(=O)CCCCCN3C(=O)c4ccccc4C3=O)ccc12,i,i,153,i,i,i
O=C(NCC1CCN(C(=O)C(=O)c2cc3ccccc3o2)CC1)c1ccc2c(c1)OCO2,nt,nt,nt,nt,i,nt
CCOc1ccc(NC(=O)Cn2sc3nc(C)cc(C)c3c2=O)cc1,i,i,i,74,nt,i
CCCN1CCCC[C@H]1C(=O)Nc1c(C)cccc1C,i,i,i,43,i,i
Cc1ccc(Nc2nc(N)nc(CCl)n2)c(C)c1,i,i,i,i,i,121
CNC(=O)c1sc(-c2ccc(Cl)cc2)nc1C,i,i,i,i,i,i
C[C@@H]1COc2cc(Br)ccc2S(=O)(=O)N1Cc1cn(CCC2OCCCO2)nn1,nt,nt,nt,nt,i,nt
Cc1ccc(NC(=O)CSc2nnc(-c3cccnc3)n2Cc2ccco2)cc1C,nt,nt,nt,nt,i,nt
CC(=C/c1ccccc1)/C=N/NC(=O)c1nnn(-c2nonc2N)c1CN1CCC(C)CC1,i,i,i,i,i,i
Cc1cccc(Nc2nc(N)nc(CCl)n2)c1C,nt,i,i,nt,i,56
CC(C)(OC(=O)c1cccs1)c1cc2ccccc2c(=O)o1,i,i,i,i,i,nt
CCCCCCCNC(=O)C1(CC2CC(c3cccc(Br)c3)=NO2)CCN(C(=O)C2(C)CC2)CC1 (centres undefined),i,i,i,i,i,nt
Cc1cc(C)c(C)c(C(=O)c2ccccc2C(=O)O)c1C,i,i,i,i,i,i
SMILES,PrP 5UTR inh,GDH-TPI counter,FBA Mtb inh,PfHsp40 rescue,PrPC surface inh,BJeLR lethal
N#Cc1c(C(F)(F)F)cc(-c2ccccc2Cl)[nH]c1=O,i,i,145.4,i,i,i
COc1ccc(-c2coc3cc(O)cc(O)c3c2=O)cc1,i,i,i,199.3,i,i
CNC(=O)COC(=O)/C=C/c1ccc(F)cc1,i,i,i,i,i,i
O=C1N/C(=N/O)S/C1=C/c1cccc([N+](=O)[O-])c1,i,i,i,i,i,i
c1ccc(-c2cc3ccccc3cn2)cc1,i,i,i,i,i,nt
CN(C(=O)c1ccno1)c1nnc(-c2ccccn2)s1,i,i,+,i,i,i
COc1cc(N)c(C(=O)c2nccc3cc(OC)c(OC)cc23)cc1OC,i,i,i,i,i,i
Cc1nc(C(=O)NCCCO)cc2c1[nH]c1ccccc12,i,i,i,i,i,i
COc1cc(OC)c(OC)cc1/C=N/NC(=S)NCCN1CCOCC1,i,i,i,i,i,i
O=C1CC(N2CCCc3ccccc32)C(=O)N1c1ccccc1 (centres undefined),i,i,i,i,i,i
COc1ccc(OC)c(Nc2nc(N)nc(CCl)n2)c1,i,i,i,i,i,121
CC(C)C[C@@H]1COc2cccc(F)c2S(=O)(=O)N1C,nt,nt,nt,nt,i,nt
CC(=O)Oc1ccc(/C=C2/Oc3ccccc3C2=O)cc1,i,i,i,i,i,i
CCOCCCNc1nc2nc3ccc(C)cn3c(=O)c2cc1C(=O)NCC1CCCO1 (centres undefined),i,i,+,i,i,i
COc1cccc(/C=N/NC(=O)c2[nH]c(C)c(C(=O)N/N=C/c3cccc(OC)c3)c2C)c1,i,42,i,i,i,i
Oc1[nH]c2ccccc2c1C=Nc1ccccc1,i,34,i,i,i,i
O=C(N/N=C/c1cc(Cl)cc([N+](=O)[O-])c1O)c1ccc2c(c1)OCO2,i,i,i,i,i,i
C[N+]1=C(/C=C/Nc2ccccc2Cl)C(C)(C)c2ccccc21,i,36,i,i,i,i
Cc1ccc(S(=O)(=O)Nc2ccccc2C(=O)N2CCOCC2)cc1,i,i,i,i,i,i
BrC(/C=N/N1CCN(Cc2ccccc2)CC1)=C/c1ccccc1,i,31,i,i,i,i
S=C1CCC(c2ccc(Br)cc2)=NN1c1ccccc1,i,33.2,i,i,i,i
Cc1ccc(/C=N/NC(=O)c2nnn(-c3nonc3N)c2-c2ccccc2)o1,i,44.0,i,i,i,i
CCCC(C(=O)c1ccccc1)n1cncn1 (centres undefined),i,i,i,i,i,i
Cc1ccc(Cc2nc(-c3ccccn3)no2)cc1,i,i,i,i,i,i
Cc1ccc(NC(=O)C2CC(=O)N/C(=N/N=C/c3ccco3)S2)cc1 (centres undefined),i,44,i,i,i,i
Cc1c(/C=C(\CC(=O)O)c2nc3ccccc3s2)cc(C#N)n1C,i,42.6,i,i,i,i
CC12CN3CC(C)(CN(C1)C3c1ccccc1Cl)C2O (centres undefined),i,i,i,i,i,i
